BoNT F protease – BoNT F light chain protease inhibition. Multiplex microsphere protease cleavage assay, flow cytometry. inhibition, % at 10 µM. 360,000 tested, 0.22% active; in the data active = inhibition above about 35%, passing the limit was not always enough; inconclusive = no clear call, values can overlap the other calls; also: plate controls were buffer without enzyme for full effect and enzyme alone for no effect
Anthrax LF prot – anthrax lethal factor protease inhibition; multiplex microsphere protease cleavage assay, LF; inhibition, % at 10 µM; 360,000 tested, 0.12% active; also: plate controls were buffer without enzyme for full effect and enzyme alone for no effect
BoNT-A LC inh2 – blocks Botulinum neurotoxin A light chain protease; multiplex microsphere protease substrate cleavage, flow cytometry; inhibition, % at 10 µM; 360,000 tested, 0.17% active; AID 588499; also: plate controls were buffer without enzyme for full effect and enzyme alone for no effect
Autofluor counter – counter-screen for toxin protease inhibitors: compound fluorescence; compound autofluorescence counterscreen, microsphere flow cytometry; hits give high values; fluorescence intensity (test concentration not listed); 360,000 tested, 3.1% active; AID 624483; in the data active = fluorescence intensity above about 16000; inconclusive = no clear call, values can overlap the other calls
BH1578 lux ind – inducers of Vibrio cholerae quorum light production without autoinducers; AID 588436; 350,000 tested, 0.16% active; activation, % at 18.7 µM; V. cholerae BH1578 lux reporter, luminescence, 6 h; in the data active = activation mostly above about 9.7%, no sharp cut-off; inconclusive = no clear call, values can overlap the other calls; inactive = mostly below about 3.7%
BJeLR viability – BJeLR cell viability loss. BJeLR (HRASV12) viability, CellTiter-Glo ATP luminescence, 48 h. inhibition, % (no concentration beside the values). 300,000 tested, 0.17% active. AID 1554; in the data active = inhibition above about 50%; inconclusive = no clear call, values can overlap the other calls
Numbers without * were called inactive; i = inactive; ? = inconclusive; . = not tested or not shown. An excerpt weighted towards active compounds, which were near 3.7% of everything screened. Rule as the data show it, unless noted: active = inhibition above about 30%; inconclusive = no clear call, values can overlap the other calls; inactive = below that.

SMILES	BoNT F protease	Anthrax LF prot	BoNT-A LC inh2	Autofluor counter	BH1578 lux ind	BJeLR viability
COc1cc(C23CCCN(CCC(C(C)(C)C)C2)C32OCCO2)cc(OC)c1OC (stereo not drawn)	-7	6	-1	6265	.	.
O=C(Nc1cccc(Cl)c1)c1csc([C@H]2C[C@H](O)[C@@H](CO)O2)n1	2	-4	0	2975	0	.
CC(C)(C)c1ccc(C(=O)CCCSC2=C(C#N)C(c3ccco3)C3=C(CCCC3=O)N2)cc1 (stereo not drawn)	-6	-5	?	23545*	i	.
Cn1cccc1/C=C1\SC(=Nc2ccc(O)cc2)NC1=O	-3	-9	-3	3927	i	62*
Cc1ccc2nc3c(cc(C(N)=S)c(=N)n3CCCOC(C)C)c(=O)n2c1	-9	13	45*	13411	-3	-14
CN(C)c1ccc(CN(C(=O)COc2ccc(F)cc2)C2CCS(=O)(=O)C2)cc1 (stereo not drawn)	-1	-4	-3	20985*	i	15
CC1CCc2c(sc(N)c2C(N)=O)C1 (stereo not drawn)	-4	1	-3	17162*	i	6
CC(=O)Nc1ccc(OCC(O)CN2CCN(S(=O)(=O)c3ccc(NC(C)=O)cc3)CC2)cc1 (stereo not drawn)	-5	-3	0	11196	0	6
O=C(COc1ccc(Cl)cc1)Nc1nc(-c2ccc(S(=O)(=O)N3CCOCC3)cc2)cs1	0	-2	?	22761*	i	1
O=C(COc1cc(Cl)ccc1Cl)Nc1ccc2[nH]c(=O)[nH]c2c1	2	-2	-4	6478	-1	8
COc1ccccc1Oc1coc2cc(OC(=O)N3CCOCC3)ccc2c1=O	2	5	3	22043*	i	-4
Cc1ccc(CSc2nnc(CC(=O)Nc3ccc(C)cc3)n2C)cc1	3	-1	2	19547*	i	0
CCN(CC)CC(=O)Nc1cc(N(C)C)nc2ccccc12	?	-8	2	?	i	1
Cc1cc(C)cc(C(=O)N2CC(C)OC(C)C2)c1 (stereo not drawn)	-1	0	?	22829*	i	-9
CCOC(=O)CSc1nnc(-c2ccc(S(=O)(=O)NCc3cccs3)cc2)o1	-1	-10	0	15856	-1	4
CC(=O)NCCNC(=O)Cn1nnc(-c2ccccc2)c1COc1ccc2ccccc2c1	-2	-2	0	3802	0	.
COc1ccc(OC)c(NC(=O)C2(C)CCN2Cc2ccsc2)c1 (stereo not drawn)	6	3	-1	3542	0	.
CCOc1ccccc1C(=O)NC(C(=O)OCn1nnc2ccccc2c1=O)C(C)C (stereo not drawn)	-2	0	0	3636	i	.
Cc1cc(C)cc(OCc2nnc(SCC(=O)c3ccccc3)o2)c1	-2	-2	?	19614*	-1	-1
Cc1ccc(S(=O)(=O)N2C[C@H]3C(=O)C[C@@H](c4ccccc4)N(S(=O)(=O)c4ccc(C)cc4)[C@H]3C[C@H]2c2cccc(C)c2)cc1	-2	1	0	6089	.	.
Cc1cc(Br)cn2c(CC(C)(C)C)c(C3CCCCC3)nc12	-13	-12	-1	4524	.	.
Cc1ccc2[nH]cc(C(=O)CN3CCN(c4ccccc4F)CC3)c2c1	-1	-3	-1	19645*	i	-6
O=C(NCc1ccc2c(c1)OCO2)c1ccc(-n2cnnn2)cc1	0	1	?	16294*	0	-8
COc1ccc(-c2cc(=O)oc3cc(OCc4nn[nH]n4)ccc23)cc1	-2	-3	0	16695*	-6	-12
CCO/C=C1/C(=O)N(C(C)=O)c2ccccc21	-3	-1	?	22792*	-1	-2
SMILES	BoNT F protease	Anthrax LF prot	BoNT-A LC inh2	Autofluor counter	BH1578 lux ind	BJeLR viability
COc1ccccc1N(C(=O)c1snc(C(N)=O)c1N)C(C(=O)NC1CCCC1)c1ccco1 (stereo not drawn)	-2	-1	-1	23621*	0	7
Cc1nn(Cc2ccccc2)c(Cl)c1C(=O)NCc1ccc(C)n1C	2	-7	?	19508*	i	1
Cc1ccc(-n2nnnc2SCC(=O)Nc2cc(C)on2)c(C)c1	10	-8	0	3539	i	-6
N#Cc1nc(-c2ccco2)oc1NCCCN1CCOCC1	0	-9	0	22603*	0	-2
Cc1ccc2c(c1C)NC(=O)C2(O)CC(=O)c1ccc2c(c1)OCO2 (stereo not drawn)	0	-3	?	16395*	-2	-5
CN(C)c1ccc(/C=C/C(=O)c2cccc(Br)c2)cc1	84*	35*	40*	33462*	-6	6
CCCn1c(=N)c(C(=O)NC2CCCC2)cc2c(=O)n3cccc(C)c3nc21	6	-1	0	2415	17*	1
COCCn1c(SCC(=O)NCc2ccccc2)nc2ccccc21	-18	16	0	3027	i	-7
COc1cccc(CNC(=O)[C@@H]2CCCN2C(=O)[C@H]2CCCCN2C(=O)c2c(F)cccc2F)c1	2	-4	0	4412	.	.
O=[N+]([O-])c1cccc(CON=Cc2cc(Cl)ccc2O)c1	2	2	0	3679	-10	.
CC(=O)c1cc(NC(=O)c2ccc(C)cc2)c(=O)oc1/C=C/N(C)C	-9	-5	0	4103	-4	7
CC1CCc2nc3ccccc3c(C(=O)OCC(=O)NC3CCS(=O)(=O)C3)c2C1 (stereo not drawn)	0	-2	0	3873	-1	5
Cc1cc(Cl)ccc1-c1cc2nc(NCCCN(C)C)n(C)c(=O)c2s1	-3	-2	0	3499	-1	.
Fc1ccc(NC(=S)SCc2ccc3c(c2)OCO3)cc1F	2	-7	0	2820	i	.
O=C(Nc1cccc(S(=O)(=O)C(F)(F)F)c1)[C@@H]1O[C@H](CO)[C@@H](O)[C@H]1O	5	-3	0	3177	-3	.
Cc1c(NC(=O)CSc2nnc(C(C)Oc3ccc(Cl)cc3)n2-c2ccccc2)c(=O)n(-c2ccccc2)n1C (stereo not drawn)	15	-12	11	18398*	1	-3
CNc1n[nH]c(-c2ccccc2)n1	0	-4	0	3719	i	.
O=C(Cc1ccc(-n2c(=S)[nH]c3ccccc3c2=O)cc1)N1CCN(c2ccccc2)CC1	-2	-6	-1	22575*	i	-3
CCCCNC(=O)C1(C)CCCCN1C(=O)c1cc(-c2ccccc2)cs1 (stereo not drawn)	-2	0	0	3593	5	.
O=C(CCNS(=O)(=O)c1ccc(Cl)cc1)NCc1ccccn1	-11	-5	-8	17910*	i	3
CCc1cc(C(=O)OC)c(NC(=O)CCC(=O)O)s1	0	1	1	21823*	0	.
Oc1ccccc1N=Cc1c(O)ccc2oc3c(c12)CCCC3	1	-10	1	4357	0	-8

Compound activity: PubChem, several laboratories
